The source made the active and inactive calls.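 The calls were made as follows: active = cell survival after UV exposure 2 SD above solvent-only control wells at 10 µM, confirmed on one or two repeats; inactive = the rest.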
Experiment: protection of CHO cells from pyrene-fatty acid UV killing, primary screen, phospholipid biosynthesis inhibitor project, ZR-82 cells, Analyticon library, screen 2 (AID 1347383);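 also: survival reflects blocked phospholipid synthesis cutting uptake of the phototoxic fatty acid; compound and fatty acid exposure 3 h then viability read next day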
Settings: ZR-82 CHO cells, CellTiter Blue, at 10 µM, peroxisome-deficient CHO-K1 variant, with DGAT-1, DGAT-2 and ACAT inhibitors

**Q.** With `CC(=O)C(C)C1OC(CCO)c2cc(C)ccc2C1C` (centres undefined) as the compound, how does the outcome read?
**A.** inactive

**Q.** Which outcome does the source give for `O=C1c2c(O)cc(O)cc2O[C@@H](c2ccc(O)cc2)[C@@H]1O` here?
**A.** inactive

**Q.** With `CC1CCC2(C)C(CC(O)C(O)C23CO3)C1(C)CCC1=CC(O)OC1=O` (centres undefined) as the compound, how does the outcome read?
**A.** inactive

**Q.** Which outcome does the source give for `CO[C@@H]1[C@H](OC(=O)/C=C/C(O)C(C)O)CC[C@]2(CO2)[C@H]1[C@@]1(C)O[C@@H]1CC=C(C)C` (some centres undefined) here?
**A.** inactive
